27 molecules from PubChem BioAssay can be followed below.

The nature of this assay: JC-1 mitochondrial signal, unstimulated MM1S myeloma – cell-based, JC-1 fluorescence, 24 h, 100 nL compound, profiling panel (AID 1170). Note: test concentration not given here. The note with it: MM1S mitochondrial potential, higher = more signal.
For `CC(=O)n1cc(C(O)C2C=CC3C(=O)N(Cc4ccccc4)C(=O)C3N2n2cnnc2)c2ccccc21` (configuration not stated), the z-score is -0.321.
For `COc1cc2c(cc1OC)CN(C(=O)[C@H]1[C@@H]3C(=O)O[C@@H](c4ccccc4)[C@@H](c4ccccc4)N3[C@@H](c3ccc(OCCO)cc3)[C@]13C(=O)Nc1ccc(C#CC4(O)CCCCCC4)cc13)CC2`, the z-score was -0.852.
For `O=c1cccc(-c2ccc(C(F)(F)F)cc2)o1` the value was -0.507; for `COc1ccc(C(O)C2C=CC3C(=O)N(Cc4ccccc4)C(=O)C3N2n2cnnc2)c2ccccc12` (configuration not stated), -0.129.
On to `CC(C)(C)OC(=O)CC[C@]1(C(=O)NCCN2CCOCC2)N=C(c2ccc(OCCCO)cc2)O[C@H]1c1ccccc1N=[N+]=[N-]`, for which the z-score is -0.961.
In turn, `C=CC[C@H](OC(=O)Nc1ccc(OC)cc1)c1ccc(O)c2ccccc12` gave a z-score of -2.15.
The figure for `COC(=O)[C@@]1(Cc2ccc(OC)cc2)[C@H]2c3cc(C(=O)N4CCCC4)n(CCc4cc5ccccc5[nH]4)c3C[C@H]2CN1C(=O)c1ccccc1` is -1.1.
For `COc1ccc(CCNC(=O)[C@@]2(Sc3ccc(C)cc3)CC(=O)N(Cc3cc(C(F)(F)F)cc(C(F)(F)F)c3)[C@@H]2c2ccc(CO)cc2I)cc1` the value was -2.1.
In the case of `COc1ccc(C(O)C2C=CC3C(=O)N(C)C(=O)C3N2N2CCCCC2)cc1` (configuration not stated), the z-score amounted to 0.188.
On to `COc1ccc([Si](C)(C)[C@@H]2[C@@H](CC(=O)N3CCC[C@H]3CO)O[C@]3(C(=O)N(Cc4ccc(N5C(=O)c6cccc7cccc5c67)cc4)c4ccccc43)[C@H]2C)cc1`, for which the z-score is -2.21.
The molecule `O=C1c2ccccc2[C@@]2(Cc3ccccc3N(C3CC3)C2=O)[C@H](c2ccc(CO)cc2)N1C1CCCCC1` displayed a z-score of 0.144.
The figure for `CCOC(=O)C1=CC[C@@H](c2cc(Cl)ccc2Cl)N(S(=O)(=O)c2ccc(C)cc2)[C@H]1c1ccc(OC)cc1` is -2.07.
Take `CC=CC(O)C1C=CC2C(=O)N(C)C(=O)C2N1N1CCCCC1` (configuration not stated): the z-score was -0.00172.
For `C=C(C(=O)CC[C@H](OC(C)=O)c1cccc(OCCO)c1)C(C)C` the value was 0.89; for `CC(C)C(=C=CC[C@H](O)c1ccc(OCCO)cc1)C[C@H](O)c1cc(Cl)cc(Cl)c1O`, -0.66; for `COc1ccc(C#Cc2ccc3c(c2)[C@]2(C(=O)N3)[C@H](C(=O)N3CCc4cc(OC)c(OC)cc4C3)[C@H]3C(=O)O[C@H](c4ccccc4)[C@H](c4ccccc4)N3[C@@H]2c2ccc(O)cc2)cc1`, -1.09.
The figure for `CN1C(=O)[C@@]2(CCS(=O)(=O)c3ccccc3)N=C(c3ccc(OCCCO)cc3)O[C@H]2c2ccccc21` is 0.111; for `CC[C@H]1C2=C3C(CC[C@H]4C(OCc5ccc(F)cc5C(F)(F)F)OC[C@](C)([C@@H]34)N(C(=O)OC(C)(C)C)C2)C2COC(=O)OCC21` (some centres not stated) it is -1.45; for `Cc1ccc(S[C@]2(C(=O)NCc3ccccc3)CC(=O)N(C(C)C)[C@@H]2c2ccc(CO)cc2I)cc1` it is -1.12.
Molecule `Cc1ccc(C(C)CC(O)C2C=CC3C(=O)N(c4ccccc4)C(=O)C3N2Nc2ccc(C(C)C)cc2)o1` (configuration not stated) gave a z-score of 0.772.
`COCCOC(=O)N1C(=O)[C@@]2(c3cc(C#Cc4ccc(OC)cc4)ccc31)[C@H](C(=O)NC[C@H](O)c1ccccc1)[C@H]1C(=O)O[C@H](c3ccccc3)[C@H](c3ccccc3)N1[C@@H]2c1ccc(O)cc1` showed a z-score of 0.122.
Turning to `COCCOC(=O)N1C(=O)[C@@]2(c3cc(C#CC4(O)CCCCCC4)ccc31)[C@H](C(N)=O)[C@H]1C(=O)O[C@H](c3ccccc3)[C@H](c3ccccc3)N1[C@@H]2c1ccc(O)cc1`, the z-score was -1.25.
Regarding `CC1CC/C=C\[C@H]2OC34C=CCN(C(C)C)C(=O)[C@H]3N(CCCCCO)C(=O)[C@@H]4C2C(=O)O1` (some centres not stated), the z-score was determined as 1.9.
In the case of `CCOC(=O)C1=CC[C@@H](c2ccccc2)N(S(=O)(=O)c2ccc(C)cc2)C1`, the z-score was -0.977.
`CCN(CC)c1ccc(N2CC=CC34O[C@@H]5/C=C\CCC(C)OC(=O)C5[C@H]3C(=O)N(CCO)[C@@H]4C2=O)cc1` (some centres not stated) displayed a z-score of 1.83.
In the case of `C=CCOC(=O)[C@H]1[C@@H]2C(=O)O[C@@H](c3ccccc3)[C@@H](c3ccccc3)N2[C@@H](c2ccc(OCCOC(=O)[C@H]3C[C@H]4C(=O)N[C@@H](CCCC[N+](C)(C)C)C(=O)N4[C@H]3c3cccc(OCCO)c3)cc2)[C@]12C(=O)Nc1ccc(I)cc12`, the z-score was -1.31.
The figure for `O=C1C[C@@](C(=O)NCC(F)(F)F)(c2ccc([N+](=O)[O-])cc2)[C@@H](c2ccc(CO)cc2)N1C1CCCCC1` is 0.0421.
